# Test results as given in publication PMC11006913.
# How the values were obtained:
# Assay in all cases: PBM; 200 nM protein, PBS
# Conditions in all cases: dsDNA, one strand shown
# VAX1 [1] = molecular target: VAX1 (Homo sapiens, UniProt Q5SQQ9 86-172)
# VAX1 [2] = molecular target: VAX1 (Homo sapiens, UniProt Q5SQQ9 86-172, T142I)
# VAX1 [3] = molecular target: VAX1 (Homo sapiens, UniProt Q5SQQ9 86-172, K157R)
# HOXD13 = HOXD13 (Homo sapiens, UniProt P35453 263-343, T313A)
# PAX4 = molecular target: T1, PAX4 (Homo sapiens, UniProt O43316 9-242, R227W)
# T1 sequence: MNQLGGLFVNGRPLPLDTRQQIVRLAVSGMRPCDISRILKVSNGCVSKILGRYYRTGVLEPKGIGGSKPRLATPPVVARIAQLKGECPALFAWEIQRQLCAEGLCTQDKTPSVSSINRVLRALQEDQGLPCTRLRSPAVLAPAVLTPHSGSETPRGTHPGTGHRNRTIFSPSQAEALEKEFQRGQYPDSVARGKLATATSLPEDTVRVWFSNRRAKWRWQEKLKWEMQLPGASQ
# NKX3-2 [4] = molecular target: NKX3-2 (Homo sapiens, UniProt P78367 192-278, P234S)
# NKX3-2 [5] = molecular target: NKX3-2 (Homo sapiens, UniProt P78367 192-278)
# NKX2-6 = molecular target: T2, NKX2-6 (Homo sapiens, UniProt A6NCS4 118-204, F151L)
# T2 sequence: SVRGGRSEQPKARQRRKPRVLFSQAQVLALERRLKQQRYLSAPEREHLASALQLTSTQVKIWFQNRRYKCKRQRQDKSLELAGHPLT
# HOXC9 = HOXC9 (Homo sapiens, UniProt P31274 178-260, R222W)
# HESX1 = HESX1 (Homo sapiens, UniProt Q9UBX0 95-180, F115L)
# HESX1, sequence (Q9UBX0 95-180 F115L): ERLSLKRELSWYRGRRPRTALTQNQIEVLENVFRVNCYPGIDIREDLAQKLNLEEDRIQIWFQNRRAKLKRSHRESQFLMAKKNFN
# VAX1 (Homo sapiens, UniProt Q5SQQ9 86-172, T142I), sequence (Q5SQQ9 86-172 T142I): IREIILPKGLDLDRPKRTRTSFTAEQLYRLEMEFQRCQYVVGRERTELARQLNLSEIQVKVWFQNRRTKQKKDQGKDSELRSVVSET
# VAX1 (Homo sapiens, UniProt Q5SQQ9 86-172, K157R), sequence (Q5SQQ9 86-172 K157R): as the sequence (Q5SQQ9 86-172 T142I) above, with I57T, K72R counted along it
# NKX3-2 (Homo sapiens, UniProt P78367 192-278), sequence (P78367 192-278): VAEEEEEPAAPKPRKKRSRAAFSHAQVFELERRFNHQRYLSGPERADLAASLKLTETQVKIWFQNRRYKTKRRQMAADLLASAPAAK
# VAX1 (Homo sapiens, UniProt Q5SQQ9 86-172), sequence (Q5SQQ9 86-172): as the sequence (Q5SQQ9 86-172 T142I) above, with I57T counted along it
# HOXD13, sequence (P35453 263-343 T313A): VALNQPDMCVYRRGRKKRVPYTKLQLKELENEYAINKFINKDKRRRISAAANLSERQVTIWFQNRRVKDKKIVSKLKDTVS
# NKX3-2 (Homo sapiens, UniProt P78367 192-278, P234S), sequence (P78367 192-278 P234S): as the sequence (P78367 192-278) above, with P43S counted along it
# HOXC9, sequence (P31274 178-260 R222W): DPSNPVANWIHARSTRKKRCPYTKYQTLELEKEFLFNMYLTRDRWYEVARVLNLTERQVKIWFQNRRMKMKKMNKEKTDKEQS
sequence,measurement,setting,value
ATTATTCC,binding signal,VAX1 [1],"10.3 upbm affinity estimate (log intensity, higher = more binding, comparable within an allelic series)"
same,binding signal,VAX1 [2],"10.1 upbm affinity estimate (log intensity, higher = more binding, comparable within an allelic series)"
same,binding signal,VAX1 [3],"10.1 upbm affinity estimate (log intensity, higher = more binding, comparable within an allelic series)"
CGCCGCTC,binding signal,VAX1 [1],"7.19 upbm affinity estimate (log intensity, higher = more binding, comparable within an allelic series)"
same,binding signal,VAX1 [2],"7.18 upbm affinity estimate (log intensity, higher = more binding, comparable within an allelic series)"
same,binding signal,VAX1 [3],"7.31 upbm affinity estimate (log intensity, higher = more binding, comparable within an allelic series)"
CAACGCGG,binding signal,VAX1 [1],"7.3 upbm affinity estimate (log intensity, higher = more binding, comparable within an allelic series)"
same,binding signal,VAX1 [2],"7.21 upbm affinity estimate (log intensity, higher = more binding, comparable within an allelic series)"
same,binding signal,VAX1 [3],"7.43 upbm affinity estimate (log intensity, higher = more binding, comparable within an allelic series)"
GCGGGAGC,binding signal,VAX1 [1],"7.11 upbm affinity estimate (log intensity, higher = more binding, comparable within an allelic series)"
same,binding signal,VAX1 [2],"7.36 upbm affinity estimate (log intensity, higher = more binding, comparable within an allelic series)"
same,binding signal,VAX1 [3],"7.04 upbm affinity estimate (log intensity, higher = more binding, comparable within an allelic series)"
AATATGCT,binding signal,VAX1 [1],"9.71 upbm affinity estimate (log intensity, higher = more binding, comparable within an allelic series)"
same,binding signal,VAX1 [2],"9.56 upbm affinity estimate (log intensity, higher = more binding, comparable within an allelic series)"
same,binding signal,VAX1 [3],"9.53 upbm affinity estimate (log intensity, higher = more binding, comparable within an allelic series)"
AGCCATTA,binding signal,VAX1 [1],"11.7 upbm affinity estimate (log intensity, higher = more binding, comparable within an allelic series)"
same,binding signal,VAX1 [2],"11.3 upbm affinity estimate (log intensity, higher = more binding, comparable within an allelic series)"
same,binding signal,VAX1 [3],"11.2 upbm affinity estimate (log intensity, higher = more binding, comparable within an allelic series)"
CGGGGGAC,binding signal,VAX1 [1],"7.24 upbm affinity estimate (log intensity, higher = more binding, comparable within an allelic series)"
same,binding signal,VAX1 [2],"7.14 upbm affinity estimate (log intensity, higher = more binding, comparable within an allelic series)"
same,binding signal,VAX1 [3],"6.94 upbm affinity estimate (log intensity, higher = more binding, comparable within an allelic series)"
TAATACCA,binding signal,VAX1 [1],"10.2 upbm affinity estimate (log intensity, higher = more binding, comparable within an allelic series)"
same,binding signal,VAX1 [2],"9.86 upbm affinity estimate (log intensity, higher = more binding, comparable within an allelic series)"
same,binding signal,VAX1 [3],"9.87 upbm affinity estimate (log intensity, higher = more binding, comparable within an allelic series)"
AATTGACG,binding signal,VAX1 [1],"10.6 upbm affinity estimate (log intensity, higher = more binding, comparable within an allelic series)"
same,binding signal,VAX1 [2],"10.1 upbm affinity estimate (log intensity, higher = more binding, comparable within an allelic series)"
same,binding signal,VAX1 [3],"10.2 upbm affinity estimate (log intensity, higher = more binding, comparable within an allelic series)"
ATATTACC,binding signal,VAX1 [1],"11.5 upbm affinity estimate (log intensity, higher = more binding, comparable within an allelic series)"
same,binding signal,VAX1 [2],"11.2 upbm affinity estimate (log intensity, higher = more binding, comparable within an allelic series)"
same,binding signal,VAX1 [3],"11.4 upbm affinity estimate (log intensity, higher = more binding, comparable within an allelic series)"
AATATTGG,binding signal,VAX1 [1],"9.86 upbm affinity estimate (log intensity, higher = more binding, comparable within an allelic series)"
same,binding signal,VAX1 [2],"9.41 upbm affinity estimate (log intensity, higher = more binding, comparable within an allelic series)"
same,binding signal,VAX1 [3],"9.62 upbm affinity estimate (log intensity, higher = more binding, comparable within an allelic series)"
ATCGTTCA,binding signal,VAX1 [1],"9.46 upbm affinity estimate (log intensity, higher = more binding, comparable within an allelic series)"
same,binding signal,VAX1 [2],"9.08 upbm affinity estimate (log intensity, higher = more binding, comparable within an allelic series)"
same,binding signal,VAX1 [3],"9.31 upbm affinity estimate (log intensity, higher = more binding, comparable within an allelic series)"
CAAATCTA,binding signal,VAX1 [1],"8.78 upbm affinity estimate (log intensity, higher = more binding, comparable within an allelic series)"
same,binding signal,VAX1 [2],"8.51 upbm affinity estimate (log intensity, higher = more binding, comparable within an allelic series)"
GTCCCTAA,binding signal,VAX1 [1],"9.58 upbm affinity estimate (log intensity, higher = more binding, comparable within an allelic series)"
same,binding signal,VAX1 [2],"9.36 upbm affinity estimate (log intensity, higher = more binding, comparable within an allelic series)"
same,binding signal,VAX1 [3],"9.3 upbm affinity estimate (log intensity, higher = more binding, comparable within an allelic series)"
CTGAGCCC,binding signal,VAX1 [1],"7.3 upbm affinity estimate (log intensity, higher = more binding, comparable within an allelic series)"
same,binding signal,VAX1 [2],"7.49 upbm affinity estimate (log intensity, higher = more binding, comparable within an allelic series)"
same,binding signal,VAX1 [3],"7.38 upbm affinity estimate (log intensity, higher = more binding, comparable within an allelic series)"
ACTATTAA,binding signal,HOXD13,"11.6 upbm affinity estimate (log intensity, higher = more binding, comparable within an allelic series)"
CATATTAG,binding signal,PAX4,"10.9 upbm affinity estimate (log intensity, higher = more binding, comparable within an allelic series)"
AAAGTGGA,binding signal,NKX3-2 [4],"12.6 upbm affinity estimate (log intensity, higher = more binding, comparable within an allelic series)"
same,binding signal,NKX3-2 [5],"12.6 upbm affinity estimate (log intensity, higher = more binding, comparable within an allelic series)"
CGAAGTGC,binding signal,NKX3-2 [4],"12.5 upbm affinity estimate (log intensity, higher = more binding, comparable within an allelic series)"
CAAAGTGG,binding signal,NKX3-2 [4],"12.8 upbm affinity estimate (log intensity, higher = more binding, comparable within an allelic series)"
same,binding signal,NKX3-2 [5],"12.9 upbm affinity estimate (log intensity, higher = more binding, comparable within an allelic series)"
AGTGGAGA,binding signal,NKX3-2 [4],"11.7 upbm affinity estimate (log intensity, higher = more binding, comparable within an allelic series)"
same,binding signal,NKX3-2 [5],"11.7 upbm affinity estimate (log intensity, higher = more binding, comparable within an allelic series)"
ACTTAAGG,binding signal,NKX2-6,"10.6 upbm affinity estimate (log intensity, higher = more binding, comparable within an allelic series)"
CCTGGCCG,binding signal,NKX3-2 [4],"10.5 upbm affinity estimate (log intensity, higher = more binding, comparable within an allelic series)"
same,binding signal,NKX3-2 [5],"10.5 upbm affinity estimate (log intensity, higher = more binding, comparable within an allelic series)"
ATAAAAAA,binding signal,HOXC9,"11.1 upbm affinity estimate (log intensity, higher = more binding, comparable within an allelic series)"
CTTATTAA,binding signal,HESX1,"7.74 upbm affinity estimate (log intensity, higher = more binding, comparable within an allelic series)"
ATTAAAAA,binding signal,HOXC9,"11 upbm affinity estimate (log intensity, higher = more binding, comparable within an allelic series)"
AAGTGTTC,binding signal,NKX2-6,"10.8 upbm affinity estimate (log intensity, higher = more binding, comparable within an allelic series)"
CTGTAAAA,binding signal,HOXD13,"11.6 upbm affinity estimate (log intensity, higher = more binding, comparable within an allelic series)"
AAGTGCTA,binding signal,NKX2-6,"10.6 upbm affinity estimate (log intensity, higher = more binding, comparable within an allelic series)"
CAAAGAGG,binding signal,NKX3-2 [4],"11.9 upbm affinity estimate (log intensity, higher = more binding, comparable within an allelic series)"
same,binding signal,NKX3-2 [5],"12 upbm affinity estimate (log intensity, higher = more binding, comparable within an allelic series)"
GTTTACAA,binding signal,HOXD13,"11.6 upbm affinity estimate (log intensity, higher = more binding, comparable within an allelic series)"
GACGGGAC,binding signal,NKX3-2 [4],"10.5 upbm affinity estimate (log intensity, higher = more binding, comparable within an allelic series)"
same,binding signal,NKX3-2 [5],"10.5 upbm affinity estimate (log intensity, higher = more binding, comparable within an allelic series)"
GAGTGACA,binding signal,NKX3-2 [4],"11.4 upbm affinity estimate (log intensity, higher = more binding, comparable within an allelic series)"
same,binding signal,NKX3-2 [5],"11.5 upbm affinity estimate (log intensity, higher = more binding, comparable within an allelic series)"
